TrxR1 inh – qHTS Assay for Inhibitors of Mammalian Selenoprotein Thioredoxin Reductase 1 (TrxR1): qHTS. actives 1% (n = 390,000). Potency, µM (top dose mostly 114 µM), for the others: at the highest dose activity change, negative = inhibition, most hits filed as inhibitors. recombinant rTrxR1, NADPH fluorescence consumption, selenite substrate. Thioredoxin reductase 1, cytoplasmic (Rattus norvegicus), O89049; note: potency is the fitted concentration of half-maximal effect; % is set by controls: 0 for no effect and ±100 for the full control effect; nearly all actives have a fitted effect of over 65% in size
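Rat TrxR1 (90 nM in the dispensed reagent) was pre-reduced with 400 uM NADPH for 5 min at room temperature, then incubated with compound for 15 min. After 400 uM selenite was added, NADPH fluorescence (Ex 340/Em 450 nm) was followed for 8 min.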
pAkt inh – HTS Assay for Inhibitors of Akt Phophorylation: Primary Screen; Neuro2A IGF-stimulated pAkt S473 HTRF, 20 min; hits give low values; activity change, % for hits at 50 µM; actives 0.32% (n = 360,000); in the data active = activity change below about -80%; inconclusive = mostly about -51% to -80%; note: % is set by controls: 0 for no effect and ±100 for the full control effect
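Neuro2A cells (4,500/well, DMEM with 0.5% FBS) were treated with compound at a single 50 µM final concentration, stimulated with 6 nM IGF for 20 min at 37 °C, and lysed. Phospho-Akt Ser473 was read by HTRF as 665/615 ratio ×10^4.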
AT treatment – qHTS Assay for Identifying a Potential Treatment of Ataxia-Telangiectasia; Potency, µM (highest dose often 57.5 µM), inactives show at the highest dose activation, hits mostly activators; actives 0.19% (n = 320,000); F2112 A-T fibroblasts, KAP-1 phosphorylation AlphaLISA; neocarzinostatin DNA damage 30 min before lysis; note: potency is the fitted concentration of half-maximal effect; % of control where 0% means no effect; nearly all actives have a fitted effect of over 45% in size
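hTERT-immortalized A-T patient fibroblasts (F2112), 500 cells/well in OPTI-MEM, 1% FBS, got compounds for 60 min, then NCS for 30 min at 37C. Lysates were then assayed for phospho-KAP-1 by AlphaLISA (anti-pKAP1 donor, anti-KAP1 acceptor beads), 6 hr at 25C.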
TrxR1 substrate – qHTS Assay for Substrates of Mammalian Selenoprotein Thioredoxin Reductase 1 (TrxR1): qHTS; actives 0.01% (n = 390,000); Potency, µM (top dose mostly 114 µM), without a hit: top-dose activity change, negative = substrate turnover; purified TrxR1 substrate turnover, NADPH consumption readout; AID 588456, 2011; note: potency is the fitted concentration of half-maximal effect; % is set by controls: 0 for no effect and ±100 for the full control effect; nearly all actives have a fitted effect of over 50% in size
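Rat TrxR1, dispensed at 90 nM, was prereduced with 400 uM NADPH (final) for 5 min at ~22 deg C, then incubated with compound 15 min before 400 uM selenite. A first-read NADPH fluorescence drop versus no-compound background flagged substrates.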
Pin1 inhibitor – qHTS Assay to Find Inhibitors of Pin1; Peptidyl-prolyl cis-trans isomerase NIMA-interacting 1 (Homo sapiens), Q13526; Pin1 FP peptide displacement, HiFluor488, 10 min; Potency, µM (doses to about 115 µM), for the others: at the top dose activity, negative = inhibition, usual class: inhibitors; actives 0.009% (n = 390,000); active = well fitted inhibition curve with a large enough effect in the polarisation, with a control signal flat, not every such curve was filed as active; inconclusive = small, poorly fitted or top-dose-only effect, or effect the other way, or a change in a side signal; inactive = no such curve, though single readings can be large or run the other way; the % refers to the polarisation; note: potency is the fitted concentration of half-maximal effect; % is set by controls: 0 for no effect and ±100 for the full control effect
Target sequence (Q13526 whole entry, looked up): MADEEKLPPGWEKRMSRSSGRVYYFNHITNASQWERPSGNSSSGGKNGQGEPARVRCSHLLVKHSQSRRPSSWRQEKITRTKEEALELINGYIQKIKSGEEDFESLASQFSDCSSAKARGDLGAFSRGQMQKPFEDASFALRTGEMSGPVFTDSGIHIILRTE
N370S GC mod – qHTS Assay for Inhibitors and Activators of N370S glucocerebrosidase as a Potential Chaperone Treatment of Gaucher Disease | Lysosomal acid glucosylceramidase (Homo sapiens), P04062 | N370S GC spleen homogenate, 4MU-glucoside fluorescence | Potency, µM (titrated, usually from 59.4 µM), for inactives: top-dose activity change, negative = inhibition, actives largely listed as inhibitors | actives 0.092% (n = 330,000);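 note: potency is the fitted concentration of half-maximal effect; 0% = full enzyme activity and -100% = no enzyme basal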
Active calls of the source: *; i = inactive; u = inconclusive; x = not tested or not shown; [ ] = another dose, or the depositor's remark. Only some compounds are listed: those with a hit (about 1.4% of all), similar ones and a draw of the others. Unless noted, calls come from the whole dose curve; as a rule, active = well fitted curve in the direction sought with a large enough effect; inconclusive = small, poorly fitted or top-dose-only effect, or another doubt; inactive = no such curve, though single readings can be large; an effect the other way counts as inactive or inconclusive.

SMILES | TrxR1 inh | pAkt inh | AT treatment | TrxR1 substrate | Pin1 inhibitor | N370S GC mod
CCOc1ccc(C(c2c(NC(=O)c3ccco3)sc(C)c2C)N2CCOCC2)cc1 (stereo not given) | 38% | i | 0% | 21% | 15% | x
CC(=O)Nc1nc2n(n1)C(c1ccc(F)cc1)C=C(c1ccccc1)N2 (stereo not given) | u | i | 1% | 17% | u | -1%
CCCCn1c(CN2CCN(C)CC2)nc2ccccc21 | -15% | -116%* | x | -2% | 3% | -15%
COc1ccc(C(=O)CSc2nnc(-c3cccnc3)n2Cc2ccco2)cc1 | 50µM* | i | -10% | -9% | 10% | u
CNC(=O)C1CCN(c2nc(-c3ccc(Br)cc3)cs2)CC1 | x | x | x | x | -5% | x
COc1ccc(S(=O)(=O)CCC(=O)NCc2ccc(C)o2)cc1 | 20µM* | i | 1% | -1%[57.1 µM] | -1% | -25%
COc1ccc(CNc2ccnc(-c3ccccc3OC)n2)c(OC)c1 | x | x | x | x | x | -12%
Cc1[nH]nc2c1C(CC(C)C)C(C#N)=C(N)O2 (stereo not given) | 13%[57.1 µM] | i | u | 0%[57.1 µM] | 9% | 12%
CN(Cc1ccccc1F)C(=O)c1ccc(Oc2ccccc2)cc1 | 29% | i | 14µM* | 7% | -1% | -11%
CCS(=O)(=O)c1ncc(Cl)c(C(=O)N(Cc2ccccc2)Cc2ccco2)n1 | 2.8µM* | x | x | 12% | 0% | x
CCc1ccc(OCCn2c(CCNC(=O)C3CCCCC3)nc3ccccc32)cc1 | 10% | x | x | -2% | 17% | x
O=C(/C=C/c1ccc(Cl)cc1)NCCN1CCOCC1 | 6% | -95%* | -2% | -2% | 0% | 3%
CCOC(=O)N1CCN(CCC(=O)c2ccc(Br)cc2)CC1 | 1µM* | i | -17% | 11%[57.1 µM] | -2% | -5%
CCCCCCCCSc1nnc(/N=C/N(C)C)s1 | 33%[57.1 µM] | i | 2% | 1%[57.1 µM] | -4% | 1%
O=C(/C=C/c1ccco1)N(Cc1ccccc1)C1CCS(=O)(=O)C1 (stereo not given) | -76% | i | 7% | 6%[11.4 µM] | 1% | -8%
CCC(C)Sc1cccc(-c2nc3ccc(C)cn3c2NC2CCCCC2)c1 (stereo not given) | 13% | i | 25µM* | 52% | 5% | -29%
CCc1ccc(C(C)NC(=O)c2cc(C)oc2C)cc1 (stereo not given) | 20µM* | i | -1% | -3% | 0% | 2%
CC1=CC(C)(C)Nc2ccc(OC(=O)CN3C(=O)c4cccc5cccc(c45)C3=O)cc21 | 8.9µM* | i | 9% | 9% | u | 0%
CC(Cc1cccs1)NC(=O)Nc1ccc(Cl)cc1 (stereo not given) | -6% | i | 1% | -9% | 2% | 10%
N#Cc1ccc(N2CCN(S(=O)(=O)c3ccc4c(c3)CC(=O)N4)CC2)cc1 | x | x | x | x | 13% | x
CC(C)(C)n1ncc2c(=O)n(Cc3ccc(OC(F)(F)F)cc3)cnc21 | 0% | x | x | -10% | x | x
CCOc1ccc(CNc2nc3nc(C)c(Cc4ccccc4)c(=O)n3[nH]2)cc1 | 21% | x | x | -3% | -3% | x
COCc1cc(O)c(O)c(O)c1-c1c(COC)cc(O)c(O)c1O | 14µM* | x | x | -9% | x | -2%

Assay outcomes deposited in PubChem BioAssay by National Center for Advancing Translational Sciences (NCATS).
